Bioassay records (PubChem)
KCNQ2 block = rat KCNQ2 potassium channel inhibitors, primary screen, cell-based, CHO-K1, FluxOR thallium flux, B-score; Potassium voltage-gated channel subfamily KQT member 2 (Rattus norvegicus), O88943; 20 min; hits give low values; hit rate 1.1% among 310,000; B-score at 10 µM;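 active = fluorescence ratio B-score at most minus 3 library SDs, with starting brightness B-score within 2 library SDs, cut at about -5.5 in these data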
Target sequence (O88943 whole entry, looked up): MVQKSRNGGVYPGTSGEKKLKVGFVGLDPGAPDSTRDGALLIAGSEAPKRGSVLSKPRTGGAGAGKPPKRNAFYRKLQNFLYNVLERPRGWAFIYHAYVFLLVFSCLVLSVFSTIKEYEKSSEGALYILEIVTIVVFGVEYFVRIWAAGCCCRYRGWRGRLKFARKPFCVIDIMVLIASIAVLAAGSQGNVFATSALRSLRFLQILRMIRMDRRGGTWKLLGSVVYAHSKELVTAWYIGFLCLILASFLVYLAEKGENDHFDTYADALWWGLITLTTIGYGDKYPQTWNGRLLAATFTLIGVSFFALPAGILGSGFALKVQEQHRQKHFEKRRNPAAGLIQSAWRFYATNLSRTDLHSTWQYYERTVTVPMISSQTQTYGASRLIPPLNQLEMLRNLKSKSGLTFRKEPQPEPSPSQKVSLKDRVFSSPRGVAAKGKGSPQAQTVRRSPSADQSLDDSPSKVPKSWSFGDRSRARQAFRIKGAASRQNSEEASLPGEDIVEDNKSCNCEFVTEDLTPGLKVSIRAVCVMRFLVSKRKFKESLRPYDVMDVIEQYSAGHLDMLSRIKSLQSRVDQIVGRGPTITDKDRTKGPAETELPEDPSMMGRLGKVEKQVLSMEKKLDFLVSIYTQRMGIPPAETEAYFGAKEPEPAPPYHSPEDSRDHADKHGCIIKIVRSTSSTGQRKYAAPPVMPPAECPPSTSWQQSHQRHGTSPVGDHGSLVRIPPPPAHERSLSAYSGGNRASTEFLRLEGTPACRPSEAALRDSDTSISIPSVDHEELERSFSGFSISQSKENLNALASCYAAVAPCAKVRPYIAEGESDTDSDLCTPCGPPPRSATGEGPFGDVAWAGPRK
KCNQ2 pot = potentiators of rat KCNQ2 potassium channel; CHO-K1 KCNQ2, FluxOR thallium flux fluorescence; hits give high values; B-score at 10 µM; Potassium voltage-gated channel subfamily KQT member 2 (Rattus norvegicus), O88943; AID 2239, 2010; hit rate 0.54% among 310,000;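 active = fluorescence ratio B-score at least 3 SD of library B-scores, with initial fluorescence B-score within 3 of them, cut at about 5.3 in these data; same plate scores as AID 2156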;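 also: B-score of peak minus minimum over baseline fluorescence ratio after K+ and Tl+ stimulus; positive B-score means potentiation of KCNQ2 with more thallium influx and brighter signal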
Kir21 conf inh = mouse Kir2.1 channel blockers, retest, confirmation, cell-based, FluxOR thallium flux, duplicate | shares compounds with KCNQ2 pot | Kir2.1-expressing cells, FluxOR thallium flux fluorescence; hits give low values | Tl flux remaining, % of negative control (hits give low values), % at 10 µM | hit rate 41% among 2,300 | AID 2032, 2009;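 active = Primary-screen hit whose thallium flux fell at least 3 control SD below untreated wells in both duplicates, with normal baseline fluorescence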
HEK293 ctr = parental HEK293 activity in Kir2.1 inhibitor counter-screen. shares compounds with KCNQ2 pot. parental HEK293 cells, FluxOR thallium flux fluorescence; 0% = unstimulated blank wells. FluxOR signal as % of negative control (100 = no effect), % at 10 µM. hit rate 19% among 2,300. AID 2105;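 active = dye signal at least 3 control SD above or below untreated wells in both duplicates, raw fluorescence within 3, either direction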;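 also: percent is based on the flux ratio of peak minus minimum fluorescence over baseline F0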
CHO-K1 ctr = nonspecific thallium flux increase in parental CHO-K1, confirmation, counter-screen for KCNQ2 potentiator project, cell-based, FluxOR thallium flux, duplicate | shares compounds with KCNQ2 pot | parental CHO-K1 cells, FluxOR thallium flux fluorescence; zero = vehicle mean+3SD, 100% = vehicle-minus-blank window | activity increase over 3SD of controls, % at 10 µM | hit rate 43% among 1,200 | AID 2282, 2010;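 active = signal rise of at least 3 SD above the untreated control mean, in both duplicate wells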;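 also: counter screen of KCNQ2 potentiator hits so any rise reflects channel-independent effects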
KCNQ1 sel pot = human KCNQ1 channel potentiation off-target, confirmation, selectivity assay for KCNQ2 potentiator project, cell-based, CHO, FluxOR thallium flux | shares compounds with KCNQ2 pot | hit rate 28% among 1,200 | CHO KCNQ1 stable, FluxOR thallium flux fluorescence; beyond 3SD, as % of vehicle-control signal | activation over 3SD threshold, % at 10 µM;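 active = fluorescence ratio rise of at least 3 SD of vehicle wells above their mean, in both replicate wells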
KCNQ2 pot confirm = rat KCNQ2 channel potentiators, confirmation, cell-based, CHO, FluxOR thallium flux, duplicate; hit rate 68% among 1,200; shares compounds with KCNQ2 pot; AID 2287, 2010; potentiation, less the hit threshold, % at 10 µM; CHO-KCNQ2 cells, FluxOR thallium flux fluorescence;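 active = fluorescence ratio rising 3 SD or more over the vehicle control mean in both replicates, plus primary screen hit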;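 also: peak minus minimum thallium fluorescence divided by baseline after K/Tl stimulus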
Kir2-1 sel = mouse Kir2.1 channel activation off-target, confirmation, selectivity assay for KCNQ2 potentiator project, cell-based, HEK293, FluxOR thallium flux. activity over 3SD threshold, % at 10 µM. HEK293 Kir2.1, FluxOR thallium flux fluorescence. shares compounds with KCNQ2 pot. AID 2345, 2010. hit rate 2% among 1,200;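 active = fluorescence ratio rise of at least 3 SD above the vehicle-control mean, seen in both replicates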
KCNQ2 W236L pot = potentiators of retigabine-insensitive KCNQ2 W236L, mechanism study for KCNQ2 potentiator project, cell-based, rat KCNQ2 W236L, CHO, automated patch clamp | AID 2558, 2010 | shares compounds with KCNQ2 pot | current increase over 3SD of negative controls (%), hits give high values, % at 25 µM | hit rate 10% among 940 | automated patch clamp current;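 active = current increase at least 3 SD of the untreated controls above them in both duplicate recordings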
A number is an active result; – = inactive; · = no result given. Sampled rows, rich in hits. Any-hit rate of the full collection: about 1.6%.

SMILES	KCNQ2 block	KCNQ2 pot	Kir21 conf inh	HEK293 ctr	others
CCOc1ccc(CNC(=O)Cn2ccc3cc(S(=O)(=O)N4CCCC4)ccc32)cc1	–	–	·	·
O=C(NC1CCN(Cc2ccccc2)CC1)c1ccccc1Cl	–	–	·	·
COc1ccc2nc(N=NC3=C(O)CC(C)(C)CC3=O)sc2c1	–	–	·	·
NCCNC[C@@H]1COC2(CCCCCCCCCCC2)O1	–	·	·	·
O=C1CC(O)(C(F)(F)F)Oc2c1ccc1ccccc21 (stereo unspecified)	–	5.74	–	248.5%	CHO-K1 ctr=–;KCNQ1 sel pot=7.6;KCNQ2 pot confirm=43.6;Kir2-1 sel=–;KCNQ2 W236L pot=–
CCCCOc1ccc(Br)cc1CSC(=N)N	–	–	20%	–
O=C(CSc1nc2ccccc2s1)NC1CCCc2ccccc21 (stereo unspecified)	–	·	·	·
O=C(COC(=O)C1CCN(c2ccc(C(F)(F)F)cn2)CC1)c1ccc(F)cc1	–	·	·	·
Cc1ccc(S(=O)(=O)CCc2nnc(N)s2)cc1	–	·	·	·
CCCn1nc(C(=O)Oc2ccc3c(C)cc(=O)oc3c2)c2ccccc2c1=O	–	·	·	·
C/C(=N\Nc1ccc([N+](=O)[O-])cc1)c1ccc(N)cc1	–	·	·	·
COc1ccc(CNS(=O)(=O)c2ccc3c(c2)NC(=O)C(C)S3)cc1 (stereo unspecified)	–	·	·	·
CCOc1ccc(C(=O)NNC(=O)C2CC(=O)N(c3ccc(C)cc3)C2)cc1 (stereo unspecified)	–	·	·	·
O=C(N/N=C/c1cccc(Oc2ccccc2)c1)c1cccc(O)c1	–	·	74%	–
Cc1ccccc1CCNC(=O)C1CC(O)CN1C(=O)Nc1ccccc1 (stereo unspecified)	–	·	·	·
CCCn1cc(NC(=O)c2cc(-c3ccccc3)on2)cn1	–	5.7	–	–	CHO-K1 ctr=24;KCNQ1 sel pot=–;KCNQ2 pot confirm=–
CC(OC(=O)Cn1cnc2c1c(=O)n(C)c(=O)n2C)C(=O)NC1CCCCC1C (stereo unspecified)	–	·	·	·
Cc1cc(SCC(=O)OCC(=O)N2CCCC2=O)c(C)cc1Br	–	–	–	–
COc1ccc(CCCc2nnc(SCc3nc4ccccc4c(=O)[nH]3)n2C)c(C)c1	–	–	·	·
O=C1NC2(CCCCCCC2)C(=O)N1Cc1ccc(F)cc1	–	·	·	·
Cc1cc(C)c2nc(NNC(=O)c3ccc(S(=O)(=O)N4CC(C)CC(C)C4)cc3)sc2c1 (stereo unspecified)	–	5.8	–	–	CHO-K1 ctr=61;KCNQ1 sel pot=–;KCNQ2 pot confirm=–;Kir2-1 sel=–
O=C(NC(=S)NCCC1=CCCCC1)c1ccco1	–	12	–	229%	CHO-K1 ctr=–;KCNQ1 sel pot=–;KCNQ2 pot confirm=34;Kir2-1 sel=–;KCNQ2 W236L pot=–
COc1cccc(OC)c1NC(=O)CN1CCC(NC(=O)c2cccc(F)c2)CC1	–	–	·	·
CCOc1ccc(C(=O)NC(=S)Nc2ccccc2N2CCOCC2)cc1Br	–	·	·	·
Cc1ccc(-c2csc3ncnc(Cl)c23)cc1	–	–	·	·
SMILES	KCNQ2 block	KCNQ2 pot	Kir21 conf inh	HEK293 ctr	others
Cc1ccc(Cl)c(OCC(=O)NCC(c2cccs2)N2CCOCC2)c1 (stereo unspecified)	–	·	64%	–
Cn1nccc1C(=O)Nc1ccc2c(c1)OCO2	–	–	·	·
COc1ccc(OC)c(S(=O)(=O)CC(O)CS(=O)(=O)c2ccccc2)c1 (stereo unspecified)	–	·	·	·
COc1ccc(OCC(=O)N2N=C(C)CC2(O)C(F)(F)F)cc1 (stereo unspecified)	–	·	·	·
CCOc1cc(S(=O)(=O)NCc2ccc3c(c2)OCO3)c(C)cc1C	–	·	65%	–
Cn1cc(/C=C(\NC(=O)c2ccccc2)C(=O)N2CCOCC2)c2ccccc21	–	·	·	·
CCCOc1ccccc1C(=O)N(Cc1cccc(Br)c1)C1CCS(=O)(=O)C1 (stereo unspecified)	–	·	·	·
c1ccc(CNCCC(Cc2ccccc2)c2ccco2)cc1 (stereo unspecified)	–	·	17.0%	74.0%
Cc1ccc(NC(=O)C(C)OC(=O)/C=C/c2ccccc2)cc1S(=O)(=O)N1CCOCC1 (stereo unspecified)	–	·	·	·
O=C(NN1C(=O)C2C(c3ccccc3)C=CC(c3ccccc3)C2C1=O)c1ccncc1 (stereo unspecified)	–	6.51	–	–	CHO-K1 ctr=–;KCNQ1 sel pot=–;KCNQ2 pot confirm=72.5;Kir2-1 sel=–;KCNQ2 W236L pot=–
CCc1ccc(C(C)NC(=O)/C=C/c2ccc(Br)cc2)cc1 (stereo unspecified)	–	8.72	–	–	CHO-K1 ctr=–;KCNQ1 sel pot=–;KCNQ2 pot confirm=23.8;Kir2-1 sel=–;KCNQ2 W236L pot=–
Cc1ccc(C)c(-c2cc(C(=O)Nc3nccs3)c3ccccc3n2)c1	–	·	·	·
O=C(CCC1CCCC1)Nc1cccc(Cc2ccncc2)c1	–	6.3	–	–	CHO-K1 ctr=94;KCNQ1 sel pot=–;KCNQ2 pot confirm=–;Kir2-1 sel=–
Cc1ccc(-c2nc3c(Cl)cc(Cl)cc3c(=O)n2O)cc1	–	16.6	–	541.5%	CHO-K1 ctr=4.1;KCNQ1 sel pot=2.4;KCNQ2 pot confirm=102.5;Kir2-1 sel=0.8;KCNQ2 W236L pot=–
Cc1cc(C)n(/N=C/c2cc(Cl)cc(Cl)c2O)c(=O)c1	–	9.78	–	–	CHO-K1 ctr=–;KCNQ1 sel pot=39.2;KCNQ2 pot confirm=–;Kir2-1 sel=–
O=C(O)c1cn[nH]c1-c1cccc([N+](=O)[O-])c1	–	–	·	·
CN(C)c1ccc(/C=C(/NC(=O)c2ccccc2Cl)C(=O)NCCN2CCOCC2)cc1	–	–	·	·
COc1ccc(-n2c(C)cc(/C=C3\SC(=S)NC3=O)c2C)cc1	–	·	·	·
O=C(CCCOc1ccccc1)NC(=S)Nc1ccccc1	–	–	·	·
Cc1ccnc(NC(=O)c2ccc(N3C(=O)CCC3=O)cc2)c1	–	·	·	·
CC(=O)Oc1ccc2c3c(c(=O)oc2c1)CCCC3	–	–	·	·
COc1ccccc1COCC(O)CNCCc1ccc(C(F)(F)F)cc1 (stereo unspecified)	–	·	·	·
Cn1c(-c2ccc3c(c2)OCO3)cnc1NCc1ccc(Cl)cc1	–	·	21.0%	–
Cc1ccccc1NC(=O)CN1CCc2ccccc2C1	–	·	·	·
CC1=NN(c2ccc(C)cc2)C(=O)/C1=C\C=C\c1ccccc1	–	·	·	·
COc1ccc(CNCCC(c2ccc(F)cc2)c2ccc(OC(C)C)cc2)cc1OC (stereo unspecified)	–	·	44.5%	–
CC1(C)S[C@@H]2C(C(=O)OCc3ccccc3)NC(=O)N2C1C(=O)OCc1ccccc1 (stereo partly specified)	–	–	·	·
COC(=O)c1cc(-c2ccc(C)o2)nc2ccccc12	–	·	·	·
CS(=O)(=O)c1nc(-c2cccs2)cc(C(F)(F)F)n1	-5.92	–	70.5%	70.0%
